High-throughput results deposited in PubChem by several laboratories.
VLA-4 inh: inhibition in human VLA-4 binding assay, primary screen, VLA-4 allosteric modulator project, MLPCN library, flow cytometry, VLA-4 expressing cells | 0.2% of 330,000 active | ligand binding flow cytometry | inhibition, % (about 7 µM as worked out from the volumes in the protocol) | AID 2557, 2010; in the data active = inhibition above about 50%
CHT allo act: CHT positive allosteric modulators, primary screen, cell-based, membrane potential dye, choline EC20 | High affinity choline transporter 1 (Homo sapiens), Q9GZV3 | CHT-expressing cells; active compounds read high; LV-AA mutant CHT in HEK293 cells | B-score at 10 µM | 0.49% of 310,000 active | AID 488977, 2010;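 active = initial fluorescence not abnormally high and integrated response B-score, plate-corrected, over 3 SD above library mean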
CHT inh: inhibitors of human choline transporter CHT | High affinity choline transporter 1 (Homo sapiens), Q9GZV3 | AID 488975, 2010 | B-score at 10 µM | CHT-expressing cells, membrane potential dye, choline response; active compounds read low | 0.86% of 310,000 active;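 active = B-score over 3 SD under the library average, and starting fluorescence ratio not unusually high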;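 note: choline stimulus applied at its EC90 after an EC20 pre-addition; B-score computed on integrated fluorescence ratio after choline addition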
Platelet DG rel: inhibitors of platelet dense granule secretion, primary screen, cell-based, MLPCN, human platelets; 0.22% of 300,000 active; human platelet-rich plasma, SFLLRN dense granule ATP release, luminescence; inhibition, %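 (compounds screened at 7.5 µM in platelet-rich plasma)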;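 active = mean replicate score, as percent of positive control, at or above 50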
HIF activator: HIF pathway transcriptional activators, primary screen, cell-based, U2OS HRE-luciferase, luminescence. U2OS HRE-luciferase reporter; normalized: DMSO 0%, desferrioxamine 100%. activation, % at 7.5 µM (by protocol). 0.32% of 300,000 active;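 active = mean activation of at least 10% of the iron chelator positive control signal, with at least half of replicates also reaching 10%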
AI-2 QS modul: Vibrio harveyi AI-2 quorum sensing modulators, primary screen, JMH597 strain, luminescence/OD600 ratio; Vibrio harveyi JMH597 AI-2 luminescence/OD600 ratio, 9 h; active compounds read low; strain lacks LuxN and CqsS sensors; 0 = neutral-control median; activity change, % at 7.5 µM; 0.4% of 300,000 active; AID 2094, 2009; in the data active = activity change below about -75%, passing the limit was not always enough;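 note: luminescence divided by OD600 gain over 9 h not by final OD600 alone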
An asterisk follows results filed as active; i = inactive; . = no result given. Most compounds without a hit are left out; they make up all but 2.2% or so of the library.

SMILES	VLA-4 inh	CHT allo act	CHT inh	Platelet DG rel	HIF activator	AI-2 QS modul
Cc1cccc2sc(NNC(=O)c3ccc(S(=O)(=O)N4CCc5ccccc5C4)cc3)nc12	2	i	i	5	14*	112
Cc1ccc(C(=O)NC(=S)NNC(=O)c2ccccc2)cc1	3	i	i	4	-1	-150*
O=C(NCCCN1CCCC1)Nc1ccccc1[N+](=O)[O-]	5	i	i	-3	0	10
Nc1ccc(C(=O)NNC(=O)C2COc3ccccc3O2)cc1[N+](=O)[O-] (centres undefined)	20	i	i	0	1	10
CCCCOc1cccc(C(=O)Nc2ccc(S(=O)(=O)Nc3nnc(CC)s3)cc2)c1	-6	i	i	4	-1	28
CCCOc1ccc(OCCSc2nnc(N)s2)cc1	-6	i	i	-7	2	26
CCOC(=O)NN1C(=O)c2ccccc2NC1c1cccs1 (centres undefined)	5	i	i	0	0	14
O=C(CSc1ccc(-c2nc3ccccc3[nH]2)cn1)Nc1ccc2c(c1)OCCO2	-10	i	i	-3	0	9
Cc1ccc(NC(=O)CN2CCCC2c2cccn2C)c(Br)c1 (centres undefined)	21	.	.	.	.	.
CCc1ccccc1NC(=O)C1CCCN1C(=O)Nc1ccc(C)cc1 (centres undefined)	-2	i	i	0	0	17
O=C(N/N=C/c1cc(Br)ccc1O)C(c1ccncc1)N1CCOCC1 (centres undefined)	5	i	i	-10	12*	62
O=C(Nc1ccc(N2CCOCC2)cc1)c1cn2ccccc2n1	4	i	i	68*	-2	24
O=[N+]([O-])c1ccc(O)c(/C=N/Nc2ccc(Cl)nn2)c1	4	i	i	5	64*	-4
Cc1ccn(CC(=O)N/N=C/c2cc([N+](=O)[O-])ccc2O)n1	-4	i	i	6	-1	-169*
O=C(N/N=C/c1cc(Br)cc(Br)c1O)c1ccncc1	8	i	i	-4	13*	-84*
C=C(C)C(=O)OCC(O)COc1ccc(C(C)(C)c2ccc(OCC(O)COC(=O)C(=C)C)cc2)cc1 (centres undefined)	37	i	i	3	-1	12
O=C(N/N=C/c1cc(Cl)cc(Cl)c1O)c1ccncc1	6	i	i	6	29*	-85*
CCOC(=O)CNC(=O)CSc1nc(-c2cccc(C)c2)ns1	8	i	i	-22	0	8
COc1cc(OC)cc(C(=O)NNC(=O)CN2C(=O)NC(C)(c3ccccc3)C2=O)c1 (centres undefined)	3	i	i	-11	0	4
COc1cc(OC)c(-c2nnc(-c3ccc(OC)c(OC)c3OC)o2)cc1OC	18	i	i	11	0	2
Cc1cc(C)c(C#N)c(SCS(=O)Cc2ccc(Cl)cc2)n1 (centres undefined)	10	i	i	2	.	38
C=C(C)CNC(=O)c1ccc2nc(Cc3ccc(OC)cc3)oc2c1	-2	i	i	8	11*	14
COc1ccc(CC(=O)NCc2nc(-c3ccccc3)no2)cc1	2	i	i	10	0	-77*
Cc1ccc(C(=O)N2CCN(S(=O)(=O)c3ccccc3)CC2)s1	2	i	i	11	2	15
O=C(NNC(=O)c1csc(N2CCOCC2)n1)c1ccc(=O)[nH]c1	4	.	.	.	.	.
SMILES	VLA-4 inh	CHT allo act	CHT inh	Platelet DG rel	HIF activator	AI-2 QS modul
Cc1[nH]c2ccccc2c1C(O)CN1CCN(c2cccc(C(F)(F)F)c2)CC1 (centres undefined)	-12	i	-8.7*	-7	0	-1
COc1ccccc1N1CCN(c2ccc(-c3ccccc3)nn2)CC1	42	i	i	54*	-2	18
CN(CC(=O)Nc1ccccc1Br)C(=O)c1cccn1C	9	i	i	-1	0	7
Fc1ccccc1CSc1nnc(-c2cccnc2)o1	0	i	i	-9	0	-92*
COc1ccc(C2NC(=S)NC3=C2CCCC3=C2SCCS2)cc1 (centres undefined)	21	i	i	4	235*	14
COc1ccc(/C=C2\SC(=S)N(CC(=O)NC3CCS(=O)(=O)C3)C2=O)cc1 (centres undefined)	-5	i	i	-1	0	7
CCOCCCNC(=S)Nc1cc(C)cc(C)c1	3	i	i	4	143*	15
COc1cc(OC)c(NC(=O)c2cc(S(=O)(=O)N3CCOCC3)cn2C)cc1Cl	7	i	i	69*	0	23
COc1ccc(CNC(=O)C2CCN(S(=O)(=O)N3CCCC3)CC2)c(OC)c1	13	i	i	-2	0	4
Cc1cccn2c(=O)nc(SCC(=O)N3CCC(Cc4ccccc4)CC3)nc12	-15	i	i	-4	0	50
C=CCn1c(=O)c(C#N)cc2c(=O)n3ccccc3nc21	-13	7.2*	i	0	0	0
COc1ccc(-c2nc(CSCC(=O)NC3CCN(Cc4ccccc4)CC3)c(C)o2)cc1OC	15	i	i	-8	0	8
O=C(NCc1ccc(Cl)cc1)C1CCN(c2nnc(N3CCCC3=O)s2)CC1	10	i	i	-3	0	18
N#Cc1cccc(NS(=O)(=O)c2ccc(S(=O)(=O)N3CCOCC3)cc2)c1	0	.	.	.	.	.
CN(C)CCNC(=O)c1csc(Nc2cccc3ccccc23)n1	14	i	-9.9*	-6	-34	13
CC(C)C(OC(=O)CN1C(=O)c2ccccc2C1=O)C(=O)NC1CCCCC1 (centres undefined)	-5	i	i	-34	0	11
COc1cc(NC(=O)COc2cccc3c2OC(C)(C)C3)cc(OC)c1OC	2	.	.	.	.	.
Cc1ccccc1NC(=S)c1ccc2ccccc2n1	8	i	i	54*	4	11
CCc1n[nH]c(=S)n1/N=C/c1ccc(-c2ccc(Br)cc2)o1	-12	i	i	-4	22*	18
N#Cc1nccnc1S(=O)(=O)c1cccs1	7	i	i	-2	-3	-132*
